Screens (PubChem)
GRK2 inh = human GRK2 inhibition via aptamer displacement. P25098. bead flow cytometry, FAM-aptamer displacement from GRK2. inhibition of aptamer binding, % at 10 µM. 0.59% of 330,000 active;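 active means inhibition of aptamer binding above 40%, roughly 3 SD of noise, on plates passing a quality check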;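 further: median bead fluorescence of bound FAM aptamer so fluorescent compounds give negative values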
TLR9-MyD88 inh = TLR9-MyD88 interaction inhibition | Q9NR96+Q99836 | CHO BLA complementation TLR9-MyD88, CCF4 FRET ratio | inhibition, % at 4.98 µM | 0.21% of 340,000 active | AID 504734;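 active means inhibition above the mean over all tested compounds plus 3 SD, cut at about 21% in these data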;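 further: 0% = DMSO only wells and 100% = clavulanate BLA inhibitor control wells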
Target sequence (Q99836 whole entry, looked up): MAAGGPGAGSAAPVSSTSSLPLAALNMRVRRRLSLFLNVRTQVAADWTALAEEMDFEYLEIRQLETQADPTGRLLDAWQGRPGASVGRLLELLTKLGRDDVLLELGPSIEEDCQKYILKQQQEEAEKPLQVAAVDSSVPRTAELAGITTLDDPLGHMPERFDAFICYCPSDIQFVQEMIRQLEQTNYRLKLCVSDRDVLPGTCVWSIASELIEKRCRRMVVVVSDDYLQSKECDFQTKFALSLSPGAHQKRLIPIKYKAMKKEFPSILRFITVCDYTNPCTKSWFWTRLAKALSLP
Target sequence (Q9NR96 whole entry, looked up): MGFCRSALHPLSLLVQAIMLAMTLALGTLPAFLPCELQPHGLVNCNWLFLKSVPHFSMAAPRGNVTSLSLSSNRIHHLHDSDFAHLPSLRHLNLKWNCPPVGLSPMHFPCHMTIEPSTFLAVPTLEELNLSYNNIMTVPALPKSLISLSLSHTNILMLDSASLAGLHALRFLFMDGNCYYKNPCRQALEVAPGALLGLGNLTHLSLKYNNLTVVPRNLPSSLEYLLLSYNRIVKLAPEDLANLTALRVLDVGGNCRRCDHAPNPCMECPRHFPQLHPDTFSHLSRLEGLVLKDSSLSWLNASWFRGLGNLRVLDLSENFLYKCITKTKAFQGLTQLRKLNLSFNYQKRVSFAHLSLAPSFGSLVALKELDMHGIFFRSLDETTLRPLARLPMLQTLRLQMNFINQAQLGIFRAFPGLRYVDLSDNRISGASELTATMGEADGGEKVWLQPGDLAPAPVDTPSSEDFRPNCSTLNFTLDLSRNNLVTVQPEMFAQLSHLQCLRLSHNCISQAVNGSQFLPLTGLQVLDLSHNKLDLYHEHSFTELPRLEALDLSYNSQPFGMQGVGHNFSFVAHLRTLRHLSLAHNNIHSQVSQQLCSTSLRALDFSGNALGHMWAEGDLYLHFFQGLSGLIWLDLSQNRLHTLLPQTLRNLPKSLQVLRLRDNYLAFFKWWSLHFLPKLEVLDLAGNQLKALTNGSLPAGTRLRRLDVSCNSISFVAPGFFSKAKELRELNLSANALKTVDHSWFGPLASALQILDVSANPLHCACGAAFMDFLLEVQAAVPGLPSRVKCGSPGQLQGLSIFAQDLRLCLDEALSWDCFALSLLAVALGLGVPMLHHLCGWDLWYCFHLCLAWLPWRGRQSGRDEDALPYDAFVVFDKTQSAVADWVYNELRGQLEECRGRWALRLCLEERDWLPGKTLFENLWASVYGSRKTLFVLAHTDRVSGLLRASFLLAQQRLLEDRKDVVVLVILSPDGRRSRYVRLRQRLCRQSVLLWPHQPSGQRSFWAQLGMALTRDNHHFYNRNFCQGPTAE
TMEM16A inh = blocks the mouse calcium-activated chloride channel TMEM16A | HEK293 TMEM16A/YFP iodide influx fluorescence, ionomycin | normalized B-score (activity score, 25-100; higher = stronger inhibition) at 10 µM | Q8BHY3 | 1.2% of 310,000 active;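 active means ratio plate-corrected score three or more library SD toward inhibition, starting fluorescence score within five deviations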;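 further: score derived from kinetic fluorescence span divided by baseline fluorescence per well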
NOD2-RIPK2 inh = blocks binding of human NOD2 to RIPK2 | CHO BLA complementation NOD2-RIPK2, CCF4 ratio | inhibition, % at 4.98 µM | 0.38% of 360,000 active | AID 624267; in the data active means inhibition above about 21%;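 further: 0% = vehicle only and 100% = reference blocker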
TLR4 MyD88 comp = inhibitors of human TLR4-MyD88 binding; O00206+Q99836; HeLa CL3-4 TLR4/MyD88 BLA complementation, FRET ratio; inhibition, % at 8.4 µM; 0.18% of 200,000 active; in the data active means inhibition above about 25%;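 further: 0% = vehicle and 100% = reference inhibitor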
ANO1 activ = activates or potentiates the mouse TMEM16A chloride channel | 0.3% of 340,000 active | HEK293 TMEM16A/YFP-H148Q/I152L, iodide quench fluorescence; hits give low values | B-score at 10 µM | AID 623877;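 active means fluorescence-ratio B-score plate-corrected deviation score at least 3 library SD below zero, with starting fluorescence score within 5 deviations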;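 further: channel opened by trigger with iodide after compound preincubation; score built on the fluorescence ratio of max minus min over baseline; more negative score means more quench and so TMEM16A activation or potentiation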
TMEM16A reconf = reconfirmed blocker of mouse TMEM16A calcium-activated chloride channel. shares compounds with TMEM16A inh. HEK293 TMEM16A/YFP-H148Q, iodide quench fluorescence; ionomycin added to raise cell calcium. inhibition, % at 10 µM. 39% of 2,300 active. AID 652189;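 active means mean duplicate percent inhibition, scaled so buffer wells are 0 and the reference blocker 100, over three buffer SD above buffer mean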
HEK293 Ca mobil = alters calcium mobilization in TMEM16A HEK293 cells, counter-screen; AID 652231; 2% of 2,300 active; shares compounds with TMEM16A inh; TMEM16A/YFP HEK293, Fluo4 calcium mobilization; calcium response (% of ionomycin), % at 10 µM;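 active means duplicate-averaged calcium signal over 20% of the ionomycin maximum, relative to buffer baseline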;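 further: each well's signal is peak minus trough fluorescence divided by its pre-addition baseline; 0% = buffer wells and 100% = ionomycin wells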
YFP-HEK293 quench = counter-screen for TMEM16A inhibitors: effect in parental YFP-HEK293 cells; shares compounds with TMEM16A inh; iodide YFP quench, ionomycin; YFP ratio F(max-min)/F0 at 10 µM; 2,300 tested, under 10 active; AID 652233;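 active means yellow fluorescent protein signal ratio exceeding the buffer control mean by over 5 SD of those controls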;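 further: ratio is mean of duplicate wells from kinetic YFP trace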
ClC-1 rat inh = blocks the rat ClC-1 voltage-dependent chloride channel | shares compounds with TMEM16A inh | CHO ClC-1-YFP, iodide influx fluorescence quench; iodide control reads 0, buffer control 100 | ratio percent, % at 10 µM | 2,300 tested, under 10 active;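 active means duplicate-mean ratio percent above the mean of iodide-only control wells, which defines zero, plus 5 of their SD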;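 further: higher percent means stronger block of ClC-1 iodide influx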
Active calls of the source: *. Compounds with a hit are over-represented: about 2.2% of the library has one in this group of screens.

What do the screens show for `COc1ccc(Cc2nc(C(=O)Nc3ccc(F)cc3)cs2)cc1`?
GRK2 inh: 0.0; TLR9-MyD88 inh: -8.5; TMEM16A inh: 100*; NOD2-RIPK2 inh: -6.1; TLR4 MyD88 comp: -4.6; ANO1 activ: inactive; TMEM16A reconf: 26.5%*; HEK293 Ca mobil: inactive; YFP-HEK293 quench: -0.711; ClC-1 rat inh: -8.5

How did Cc1ccc([N+](=O)[O-])cc1N=Nc1c(C)[nH]n(C(N)=S)c1=O do in these assays?
GRK2 inh: 0.0; TLR9-MyD88 inh: -3.6; TMEM16A inh: inactive; NOD2-RIPK2 inh: -5.2; ANO1 activ: inactive

How did Cc1ccc(Cn2ccc(-c3cnc(-c4ccccc4)s3)n2)cc1 do in these assays?
GRK2 inh: 0.0; TLR9-MyD88 inh: 14.4; TMEM16A inh: 100*; NOD2-RIPK2 inh: 13.5; TLR4 MyD88 comp: 9.3; ANO1 activ: inactive; TMEM16A reconf: 19.5%*; HEK293 Ca mobil: inactive; YFP-HEK293 quench: -1.03; ClC-1 rat inh: -5.5

What do the screens show for `COc1cc(C2c3c(oc4ccccc4c3=O)C(=O)N2Cc2ccco2)ccc1O` (centres undefined)?
GRK2 inh: 0.0; TLR9-MyD88 inh: 1.4; TMEM16A inh: 25*; NOD2-RIPK2 inh: -2.9; TLR4 MyD88 comp: -1.2; ANO1 activ: inactive; TMEM16A reconf: inactive; HEK293 Ca mobil: inactive; YFP-HEK293 quench: -0.898; ClC-1 rat inh: -3.5

How did C/C(=C\C(=O)c1ccccc1)NCc1ccc(F)cc1 do in these assays?
GRK2 inh: 1.0; TLR9-MyD88 inh: 1.0; TMEM16A inh: inactive; NOD2-RIPK2 inh: 4.8; TLR4 MyD88 comp: -4.4; ANO1 activ: inactive

Results for CCCCNC(NCCCC)=C(S(=O)(=O)CC)S(=O)(=O)CC ?
GRK2 inh: 0.0; TLR9-MyD88 inh: 0.4; TMEM16A inh: 25*; NOD2-RIPK2 inh: 7.6; TLR4 MyD88 comp: 3.2; ANO1 activ: inactive; TMEM16A reconf: inactive; HEK293 Ca mobil: inactive; YFP-HEK293 quench: -1.05; ClC-1 rat inh: -3.5

How did Cc1ccc(S(=O)(=O)Nc2nc3ccccc3nc2NCc2ccco2)cc1 do in these assays?
GRK2 inh: 0.0; TLR9-MyD88 inh: -8.4; TMEM16A inh: inactive; NOD2-RIPK2 inh: -15.2; TLR4 MyD88 comp: -12.8; ANO1 activ: inactive

What do the screens show for `Cc1sc2ncnc(N3CCN(S(=O)(=O)c4ccc(Br)cc4)CC3)c2c1C`?
GRK2 inh: 4.0; TLR9-MyD88 inh: -5.3; TMEM16A inh: 25*; NOD2-RIPK2 inh: -5.8; ANO1 activ: inactive; TMEM16A reconf: 30.0%*; HEK293 Ca mobil: inactive; YFP-HEK293 quench: -0.99; ClC-1 rat inh: -23.0

How did O=C(Nc1ccc(Cl)cc1)c1csc(Cc2ccccc2)n1 do in these assays?
GRK2 inh: 1.0; TLR9-MyD88 inh: 6.1; TMEM16A inh: 25*; NOD2-RIPK2 inh: 0.0; TLR4 MyD88 comp: -4.2; ANO1 activ: inactive; TMEM16A reconf: 30.5%*; HEK293 Ca mobil: inactive; YFP-HEK293 quench: -0.873; ClC-1 rat inh: -4.0

How did CCc1[nH]nc(C(=O)N/N=C/c2ccncc2)c1C do in these assays?
GRK2 inh: 0.0; TLR9-MyD88 inh: 6.1; TMEM16A inh: inactive; NOD2-RIPK2 inh: -0.6; ANO1 activ: inactive

Results for Cc1cc(C2(c3ccc(O)c(C)c3)C(=O)Nc3ccccc32)ccc1O ?
GRK2 inh: 4.0; TLR9-MyD88 inh: -7.4; TMEM16A inh: 100*; NOD2-RIPK2 inh: 5.5; TLR4 MyD88 comp: -2.9; ANO1 activ: inactive; TMEM16A reconf: inactive; HEK293 Ca mobil: inactive; YFP-HEK293 quench: -1.21; ClC-1 rat inh: -27.0

How did CCOc1ccc(-c2nnn(CC(=O)c3ccc4c(c3)OCCO4)n2)cc1OCC do in these assays?
GRK2 inh: 2.0; TLR9-MyD88 inh: -7.4; TMEM16A inh: 25*; NOD2-RIPK2 inh: -1.6; TLR4 MyD88 comp: 6.4; ANO1 activ: inactive; TMEM16A reconf: 18.5%*; HEK293 Ca mobil: inactive; YFP-HEK293 quench: -1.02; ClC-1 rat inh: -9.5

What do the screens show for `CCc1nc(SCC(=O)c2cccs2)c2oc3ccccc3c2n1`?
GRK2 inh: 0.0; TLR9-MyD88 inh: -2.5; TMEM16A inh: 100*; NOD2-RIPK2 inh: 2.3; TLR4 MyD88 comp: 1.4; ANO1 activ: inactive; TMEM16A reconf: inactive; HEK293 Ca mobil: inactive; YFP-HEK293 quench: -1.05; ClC-1 rat inh: -12.5

Results for O=C(O)c1ccc(-c2nnn(Cc3cccc(C(F)(F)F)c3)n2)cc1 ?
GRK2 inh: 1.0; TLR9-MyD88 inh: -0.5; TMEM16A inh: inactive; NOD2-RIPK2 inh: -8.2; ANO1 activ: inactive

Results for COc1ccc2[nH]c3c(N4CC(C)OC(C)C4)ncnc3c2c1 (centres undefined) ?
GRK2 inh: 3.0; TMEM16A inh: inactive; TLR4 MyD88 comp: 2.3

How did COc1ccccc1OCC(=O)NCC1CCCCC1 do in these assays?
GRK2 inh: 0.0; TLR9-MyD88 inh: -2.6; TMEM16A inh: 100*; NOD2-RIPK2 inh: 6.9; TLR4 MyD88 comp: -2.7; ANO1 activ: inactive; TMEM16A reconf: inactive; HEK293 Ca mobil: inactive; YFP-HEK293 quench: -1.07; ClC-1 rat inh: -19.0

How did Cc1cc(Br)ccc1NC(=O)CNC(=O)CSc1ncccn1 do in these assays?
GRK2 inh: 1.0; TLR9-MyD88 inh: 5.8; NOD2-RIPK2 inh: 3.6; ANO1 activ: inactive

Results for O=C(CSc1nnc(CNc2ccc(F)cc2)n1Cc1ccco1)N1CCCC1 ?
GRK2 inh: 4.0; TLR9-MyD88 inh: -0.7; TMEM16A inh: 25*; NOD2-RIPK2 inh: -7.4; TLR4 MyD88 comp: 3.0; ANO1 activ: inactive; TMEM16A reconf: inactive; HEK293 Ca mobil: inactive; YFP-HEK293 quench: -1.22; ClC-1 rat inh: -6.0

Results for Cc1cc(C(=O)Nc2sc3c(c2C#N)CCC(C(C)(C)C)C3)no1 (centres undefined) ?
GRK2 inh: 3.0; TLR9-MyD88 inh: -11.7; TMEM16A inh: inactive; NOD2-RIPK2 inh: -6.4; TLR4 MyD88 comp: 5.8; ANO1 activ: inactive
